The values that follow come from PubChem BioAssay AID720565 (National Center for Advancing Translational Sciences (NCATS), 2013).

The structures appear in SMILES notation. Inconclusive results are not listed. The source made the active and inactive calls. Calls follow the shape of the dose curve; as a rule, active = well fitted activation curve with a large enough effect; inconclusive = small, poorly fitted or top-dose-only effect; inactive = no such curve, though single readings can be large or run the other way.
Potency is read from the fitted curve at half-maximal effect.

This assay is described as follows: qHTS for small molecules that induce genotoxicity in ELG1 expressing cells: Confirmatory Assay for Cherry-picked Compounds. Also: nearly all actives have a fitted effect of over 35% in size. As to activation: % of control where 0% means no effect. The following applies: ELG1-luciferase reporter cells, luminescence, 16 h; series mostly up to 46.1 µM; activation: at the top concentration. From the text: Cancer cells divide rapidly compared to normal cells in the body. During cell division, cancer cells need to duplicate their genome by DNA replication. The failure of genome duplication leads to cancer cells' death. Therefore, inhibitors of DNA replication could specifically kill cancer cells. Based on this concept, many chemotherapeutic agents were developed and have been used to treat cancer patients. However, there are a limited number of agents available in the clinical setting, and some of those that do exist have low efficacy and severe side effects. Therefore, if we can find the compounds that effectively block DNA replication either by directly damaging DNA or by inhibiting other cellular mechanisms, the options for cancer treatment will be broadened. We developed a quantitative high-throughput ELG1-luciferase reporter gene assay. Since the level of human ELG1 protein is enhanced in response to genetic stresses, increases in luciferase activity can be used to identify compounds that cause genetic stress. The data herein is the result of the confirmation assay against the cherry picked compounds selected from the primary qHTS (AID 504466). Activation is the desired outcome for this assay. NIH Chemical Genomics Center [NCGC] NIH Molecular Libraries Probe Centers Network [MLPCN] MLPCN Grant: MH092164 Assay Provider: Kyungjae Myung, National Human Genome Research Institute, NIH
For genotoxicity screening, 2,000 cells/ well (5 uL volume) were dispensed into white, solid-bottom 1536-well plates using a solenoid-based dispenser. Following transfer of 23 nL compound or DMSO vehicle by a pin tool, the plates were incubated 16 hr at 37 C, 5% CO2. Five microliter of ONE-Glo reagent (Promega) was then added to each plate. The assay plates were incubated for 30 min at room temperature followed by quantification of the luciferase activity using the PerkinElmer ViewLux CCD-based plate reader.
In general terms: qHTS replaces the single test concentration by a dilution series.
For `CC(=O)c1cc2c(cc1NC(=O)CSc1nc3ccccc3o1)OCO2`, the “activation” value was 22% (inactive).

With `Cc1ccc2c(c1)C/C(=C/c1ccc(N(C)C)cc1)C2=O`, the Potency was 7.05 µM (active).

For `CN(C)c1ccc(C(=O)OCC(=O)c2ccc[nH]2)cc1`, the Potency is 14.1 µM (active).

As to `CC(=O)NC12CC3CC(C1)CC(C(=O)OCC(=O)c1cc(C)n(C)c1C)(C3)C2`, the Potency is 2.81 µM (active).

Turning to `C(=C\c1ccc2ccccc2n1)/c1cccnc1`, the Potency was 0.25 µM (active).

`Cc1ccc(C(=O)Cn2c3c(sc2=N)CCCC3)cc1`: the Potency was 0.141 µM (active).

Consider `Cc1ccc(C(=O)NN=CC(=O)c2ccccc2)c(C)c1`, for which the Potency was 6.28 µM (active).

`O=C(CSc1nnc(-c2cccc(Cl)c2)o1)Nc1ccc2c(c1)OCCO2`: the Potency is 15.8 µM (active).

`CN(C)c1cccc(C(=O)NNC(=O)CN2C(=O)C3CC=CCC3C2=O)c1` (stereo not given): the Potency was 7.91 µM (active).

With `O=C(N[C@H]1/C=C\[C@@H](O)CCCC1)OCc1ccccc1`, the Potency was 9.96 µM (active).

For the compound `CCOC(=O)c1cc(-c2ccc([N+](=O)[O-])cc2)nc2c1c(=O)[nH]c(=O)n2Cc1ccccc1`, the Potency is 11.2 µM (active).

For the compound `Cc1ccccc1-c1nnc(SCC(=O)Nc2cccnc2Cl)o1`, the Potency was 3.15 µM (active).

In the case of `CN(C)c1ccccc1-c1csc(N2CCC(C(N)=O)CC2)n1`, the Potency was 1.99 µM (active).

As to `C[C@@H]1CC2[C@@H]3CCC4=CC(=O)C=C[C@]4(C)[C@@]3(F)[C@@H](O)C[C@]2(C)[C@@]1(O)C(=O)NCCCCCCOC[C@H]1O[C@@H](n2cnc3cc(Cl)c(Cl)cc32)[C@@H]2OC(C)(C)O[C@@H]21` (stereo not given in full), the Potency is 2.29 µM (active).

`CN(C)c1ccc(C=Nc2cncc3ccccc23)cc1`: the Potency was 0.889 µM (active).

`CC1CCCCC1NC(=O)CN1C(=O)NC(C)(c2ccc(OC(F)F)cc2)C1=O` (stereo not given): the “activation” value was -13.2% (inactive).

In the case of `CNc1ccc(/C=C2\C=Cc3ccccc32)cc1`, the Potency was 0.792 µM (active).

For `COc1ccc(-c2cc3cc(F)ccc3cn2)cc1`, the Potency was 2.23 µM (active).

With `Cc1cc(C(=O)Nc2ccc(Br)cn2)sc1C`, the Potency was 2.5 µM (active).

As to `Cc1ccc(S(=O)(=O)Nc2cc3c4c(c2)CCN4C(=O)CC3)cc1`, the Potency was 22.3 µM (active).

With `CN(C)c1ccc(/C=C/c2ccc3ccccc3[n+]2[O-])cc1`, the Potency was 0.0792 µM (active).

With `CC(C)C(=O)SCCCCCCC(=O)Nc1nc(-c2ccccc2)cs1`, the Potency is 12.5 µM (active).

As to `CCn1c(=O)n(CC)c2cc(S(=O)(=O)N3CCCCC3)c(C)cc21`, the “activation” value is 26.9% (inactive).

On to `CC(=O)Nc1ccc(/C=C/c2sc3ccccc3[n+]2CCCCI)cc1`, for which the Potency is 22.3 µM (active).

As to `N#Cc1cc2cc3c(cc2nc1SCC(=O)N1CCOCC1)OCO3`, the Potency is 4.45 µM (active).

For `O=C1CCCC(=NNC(=O)c2cc3ccccc3cc2O)C1`, the Potency was 15.8 µM (active).

As for `CC(=O)OCC1=C[C@H]2[C@@H]3C(C)(C)[C@]3(OC(C)=O)C[C@@H](C)[C@]2(O)[C@@H]2C=C(C)C(=O)[C@@]2(O)C1`, the Potency is 2.23 µM (active).

`COc1cccc(CNC(=O)C2CCCN(c3nn4c(=O)cc(C)nc4s3)C2)c1` (stereo not given): the “activation” value is -15.2% (inactive).

Turning to `COc1ccc(-c2nnc(SC(C)C(=O)Nc3cccc(Cl)c3)o2)cc1` (stereo not given), the Potency is 12.5 µM (active).

Regarding `CN(C)c1ccc(-c2cc3ccccc3c(=O)o2)cc1`, the Potency is 0.445 µM (active).

Consider `COc1ccc(-c2cc3cc4c(cc3cn2)OCO4)cc1`, for which the Potency is 1.77 µM (active).

As for `Cc1cc(C)cc(NC(=O)CCc2nc3sc4c(c3c(=O)[nH]2)CCCC4)c1`, the “activation” value was 15.7% (inactive).

On to `COc1ccc(S(=O)(=O)Nc2cccc3cccnc23)c([N+](=O)[O-])c1`, for which the “activation” value is -14.5% (inactive).

Regarding `Clc1ccc(-c2cnnc(-c3ccccn3)n2)cc1`, the Potency is 14.1 µM (active).

In the case of `CN(C)c1ccc(/C=C2\CCc3ccccc32)cc1`, the Potency was 1.58 µM (active).

On to `COc1ccc(-c2coc3cc(O)cc(O)c3c2=O)cc1`, for which the Potency is 9.96 µM (active).

As to `CCCCCn1ncc2c3sc(C)cc3n(C)c2c1=O`, the Potency is 12.5 µM (active).

With `Oc1ccc(CCc2ccccc2F)c2cccnc12`, the Potency was 14.1 µM (active).

`O=c1c(-c2ccc(F)cc2)coc2c3c(ccc12)OCCO3`: the Potency is 4.45 µM (active).

Turning to `C=C1C(c2ccc(C)cc2)=CCc2cc(C)cc(C)c21`, the Potency was 5 µM (active).
